Compound activity deposited in PubChem by National Center for Advancing Translational Sciences (NCATS).
KB-3-1 tox – qHTS assay for MDR1-selective chemotherapeutics: Primary screen using the parental adenocarcinoma cell KB-3-1; KB-3-1 viability, CellTiter-Glo ATP luminescence, 72 h; Potency, µM (doses to about 46.1 µM), usual class: cytotoxic; 400,000 tested, 1.4% active; AID 1347075, 2019; also: nearly all actives have a fitted effect of over 60% in size
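KB-3-1 cells, DMEM (no phenol red) + 10% FBS; compound by pin transfer, 72 h, 37 °C. Readout: CellTiter-Glo luminescence after 10 min. Data normalized, curve-fitted.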
SW480 rerep – A quantitative high throughput screen for small molecules that induce DNA re-replication in SW480 colon adenocarcinoma cells; AID 624297, 2012; SW480 DNA re-replication, Hoechst DNA content imaging, 48 h; 340,000 tested, 1.8% active; Potency, µM (highest dose often 46.1 µM), actives largely listed as activators; also: nearly all actives have a fitted effect of over 55% in size
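SW480 cells exposed to compounds for 48 hr at 37 C, 5% CO2, then Hoechst-stained 40 min. Nuclear DNA content imaged by fluorescence scanning (405 nm excitation, 500-530 nm emission); re-replication scored as increased high-intensity nuclei.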
MCF10A rereplic – A quantitative high throughput screen for small molecules that induce DNA re-replication in MCF 10a normal breast cells; MCF 10A DNA re-replication, Hoechst nuclear intensity, 48 h; Potency, µM (titrated, usually from 46.1 µM), usual class: activators; 350,000 tested, 2.9% active; also: nearly all actives have a fitted effect of over 50% in size
KB-V1 MDR tox – qHTS assay for MDR1-selective chemotherapeutics: Primary screen using the drug-selected MDR subline cells KB-V1 | KB-V1 MDR cells viability, CellTiter-Glo, 72 h | Potency, µM (top dose mostly 46.1 µM), hits mostly cytotoxic | 400,000 tested, 3.4% active | AID 1347076, 2019; also: nearly all actives have a fitted effect of over 60% in size
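Luminescent ATP read-out (CellTiter-Glo, 10 min) measures survival of drug-selected KB-V1 MDR cells after 72 h, 37 degrees C compound exposure. Medium: phenol-red-free DMEM, 10% FBS. Values from fitted concentration-response curves.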
ELG1 DNA repair – qHTS screen for small molecules that inhibit ELG1-dependent DNA repair in human embryonic kidney (HEK293T) cells expressing luciferase-tagged ELG1. 330,000 tested, 2.3% active. Potency, µM (titrated, usually from 46.1 µM), hits mostly inhibitors. HEK293T ELG1-luciferase reporter, luminescence, 16 h; DNA damage induced by 5-fluorouridine. AID 504467, 2011; also: nearly all actives have a fitted effect of over 55% in size
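Step one: seed 2,000 cells per well. Step two: pin-transfer compound or DMSO alongside 5-fluorouridine. Step three: incubate 16 hr, 37 °C, 5% CO2. Step four: add ONE-Glo, wait 30 min, read luminescence.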
Each line names hits and unclear results; the compound was inactive in the other large screens; ! = a repeat was not active. A selection: hits, their analogues and other compounds. The true share with any hit is near 8.1%. Calls follow the shape of the dose curve; as a rule, active = well fitted curve in the direction sought with a large enough effect; inconclusive = small, poorly fitted or top-dose-only effect, or another doubt; inactive = no such curve, though single readings can be large; an effect the other way counts as inactive or inconclusive.

COc1ccc(C(=O)C2CCN(C(=O)c3ccc(C)cc3)CC2)cc1	KB-V1 MDR tox inconclusive
CC(=O)c1c(C)n(CC(=O)NCc2ccc3c(c2)OCO3)c2ccccc12	KB-3-1 tox 16µM, SW480 rerep inconclusive, MCF10A rereplic inconclusive, KB-V1 MDR tox 2.9µM, ELG1 DNA repair inconclusive
Cc1nc2sccn2c(=O)c1CCN1CCC(=C(c2ccccc2)c2ccc(F)cc2)CC1	MCF10A rereplic 5.17µM (no result: KB-3-1 tox, KB-V1 MDR tox)
O=C(c1ccc(NC2=NC3CS(=O)(=O)CC3S2)cc1)N1CCN(c2ccccc2)CC1 (stereo unspecified)	ELG1 DNA repair inconclusive
CCN1CCN(c2ncnc3c2nnn3Cc2ccccc2)CC1	MCF10A rereplic inconclusive
OCCN1CCN(CCCN2c3ccccc3Sc3ccc(Cl)cc32)CC1	SW480 rerep inconclusive, MCF10A rereplic 20.6µM!, KB-V1 MDR tox inconclusive
CC(=O)OCCc1[nH]c2ccccc2c1C	none
Nc1c(C(=O)N2CCCCC2)sc(=S)n1-c1ccccc1	MCF10A rereplic inconclusive, KB-V1 MDR tox 18.4µM
C#CCOCCOCCOCCNc1nc(N2CCN(C(=O)[C@H](CCCCN)n3cc(CN)nn3)CC2)nc(N2CCN(C(=O)[C@H](CCC(=O)O)n3cc([C@@H](N)CCSC)nn3)CC2)n1	none
COc1ccc2cc3c(N)nn(C(=O)Cc4c[nH]c5ccccc45)c3nc2c1	KB-3-1 tox inconclusive, SW480 rerep inconclusive, MCF10A rereplic inconclusive, ELG1 DNA repair 1.5µM
O=C(c1ccc(CS(=O)c2ccccc2Cl)o1)N1CCN(c2ccccn2)CC1 (stereo unspecified)	KB-3-1 tox 7.31µM, KB-V1 MDR tox inconclusive, ELG1 DNA repair inconclusive
O=C(Nc1nccs1)c1ccc(Cl)c(S(=O)(=O)N2CCOCC2)c1	ELG1 DNA repair 20.6µM
COc1cc(/C=C/C(=O)N(C)CC(=O)Nc2ccccc2Br)cc2c1OCCO2	none
CCCCCNC(=O)Cc1ccc(S(=O)(=O)N2CCOCC2)s1	none
CC(NC(=O)COC(=O)c1cc(Cl)ccc1O)C1CC2CCC1C2 (stereo unspecified)	KB-V1 MDR tox inconclusive
CC(=O)Nc1ccc(CN2CCN(CC=C(C)C)C(CCO)C2)cc1 (stereo unspecified)	none
Cc1cccc(OCC(=O)Nc2ccc3c(c2)nc(CCN2CCCCC2)n3C)c1	none
COC(=O)c1ccccc1NC(=O)N1CCN(c2ccccc2)CC1	none
O=C(N/N=C/c1cccnc1)c1ccc(CN2c3cccc4cccc(c34)S2(=O)=O)cc1	ELG1 DNA repair 23.1µM
CN(C)CCCN1c2ccccc2CCc2ccccc21	KB-V1 MDR tox inconclusive (no result: MCF10A rereplic)
COC(=O)C1=C(C)NC(=O)NC1c1ccc(OC)c(OC)c1 (stereo unspecified)	KB-V1 MDR tox inconclusive (no result: SW480 rerep, MCF10A rereplic, ELG1 DNA repair)
C=CCn1c(COc2ccc(F)cc2)nnc1SCC(=O)c1c[nH]c2c(CC)cccc12	KB-V1 MDR tox 13µM
COc1ccccc1NC(=O)c1sc(NC(=O)c2ccco2)c(C#N)c1C	SW480 rerep inconclusive, MCF10A rereplic 16µM
O=C(CSc1ncccn1)NCc1ccccc1Cl	ELG1 DNA repair inconclusive
Cn1cc(Cl)c(C(=O)OCC(=O)Nc2ccccc2)n1	KB-V1 MDR tox inconclusive
CC(=O)Nc1cc([N+](=O)[O-])ccc1OCc1ccccc1	KB-V1 MDR tox 18.4µM (no result: ELG1 DNA repair)
C[C@@H]1CC[C@]2(C(=O)O[C@@H]3O[C@H](CO)[C@@H](O)[C@H](O)[C@H]3O)CC[C@]3(C)C(=CCC4[C@@]5(C)C[C@@H](O)[C@H](O)[C@@](C)(C(=O)O[C@@H]6[C@H](O)C[C@@]7(C)C(CC[C@]8(C)C7CC=C7[C@H]9[C@](C(=O)O[C@@H]%10O[C@H](CO)[C@@H](O)[C@H](O)[C@H]%10O)(CC[C@@H](C)[C@@]9(C)O)CC[C@]78C)[C@@]6(CO)C(=O)O)C5CC[C@]43C)[C@@H]2[C@]1(C)O (stereo partly specified)	SW480 rerep inconclusive
c1cn2c(NC3CCCCC3)c(-c3ccc(SC4CCCCC4)cc3)nc2cn1	MCF10A rereplic inconclusive, ELG1 DNA repair inconclusive
O=C(Nc1cccc(S(=O)(=O)NC2=NCCC2)c1)c1cc(-c2ccco2)nc2ccccc12	none
CCn1c(SCC(=O)N(C)C2CCCCC2)nc2cc(S(N)(=O)=O)ccc21	none
COc1cc2c(cc1OC)CN(C(=O)COc1ccc(C)c(C)c1)CC2	ELG1 DNA repair 18.4µM
Cc1cc(C(=O)N2CCCC(N3CCN(c4cccc(C(F)(F)F)c4)CC3)C2)c(C)o1 (stereo unspecified)	SW480 rerep 18µM, MCF10A rereplic inconclusive
Cc1cc(C)c(NC(=O)C2CCN(C(=O)c3ccco3)CC2)c(C)c1	none
Cc1cc(OCC(=O)Nc2cc(S(=O)(=O)N3CCOCC3)ccc2N2CCCC2)ccc1C(C)C	KB-V1 MDR tox 7.3µM
CCN(Cc1ccccc1)S(=O)(=O)c1ccc(C(=O)N(CCCN(C)C)c2nc3cc4c(cc3s2)OCO4)cc1	SW480 rerep inconclusive, KB-V1 MDR tox inconclusive, ELG1 DNA repair inconclusive
OCCNc1ncnc2c1nnn2Cc1ccccc1Cl	none (no result: SW480 rerep, MCF10A rereplic, ELG1 DNA repair)
CC1(C)CC(=O)c2cc(C#N)c(=O)n(-c3ccc(Cl)cc3)c2C1	none (no result: SW480 rerep, MCF10A rereplic, ELG1 DNA repair)
Cc1ccc(C2CC(=O)C=C(NCc3ccccc3)C2)cc1 (stereo unspecified)	KB-3-1 tox 14.6µM, SW480 rerep 23.1µM, MCF10A rereplic 20.6µM, KB-V1 MDR tox 20.6µM
COc1ccc(-n2nnnc2SCC(=O)NCCc2ccc(OC)c(OC)c2)cc1	KB-V1 MDR tox 8.2µM
Cc1cc(C)c2c(N)c(C(=O)c3ccc(Br)cc3)oc2n1	SW480 rerep 2.59µM, MCF10A rereplic 23.1µM
COc1ccc(Cc2[nH]n3c(=O)cc(C(C)C)nc3c2-c2ccccc2)cc1	KB-3-1 tox 10µM, SW480 rerep 10µM, MCF10A rereplic 2.6µM, ELG1 DNA repair 8.2µM
Cc1ccc(OCCN2CCN(c3nc(NCc4ccco4)c4ccccc4n3)CC2)cc1	KB-3-1 tox inconclusive, SW480 rerep inconclusive, MCF10A rereplic 15µM, KB-V1 MDR tox 16µM
O=C(Oc1ccc(-c2csnn2)cc1)C1CC1	none
CC(C)=CCc1c2c(c(O)c3c(=O)c4c(oc13)-c1cc(O)c(O)cc1OC4C=C(C)C)C=CC(C)(C)O2 (stereo unspecified)	KB-3-1 tox inconclusive, SW480 rerep inconclusive, KB-V1 MDR tox inconclusive (no result: ELG1 DNA repair)
COc1ccc(-c2cc(NC=O)c3ncc(-c4ccc(OC)c(OC)c4)n3c2)c(OC)c1	KB-3-1 tox 0.65µM, KB-V1 MDR tox 1.2µM (no result: SW480 rerep, MCF10A rereplic, ELG1 DNA repair)
CCOc1ccc(Cn2c3ccc(OC)cc3c3nc4ccccc4nc32)cc1	KB-3-1 tox inconclusive, MCF10A rereplic 5.8µM
O=C1NC(=O)/C(=C\c2ccc(O)cc2O)S1	KB-V1 MDR tox inconclusive, ELG1 DNA repair inconclusive
COc1ccc(NC(=O)C2CCN(S(=O)(=O)c3ccc(OC)c(OC)c3)CC2)cc1	none
